Publication PMC5540273 (PLoS ONE, 2017)

Experiments:
Settings in all cases: concentration: 1 μM, replicates: in singlicate; n = 1
JNK1 = tested on: T1, JNK1
T1 construct: gene MAPK8

JNK2 = tested on: T2, JNK2
T2 construct: gene MAPK9

JNK3 = tested on: T3, JNK3
T3 construct: gene MAPK10

KIT-autoinhibited = tested on: KIT-autoinhibited
KIT = tested on: KIT
LATS1 = tested on: LATS1
LATS2 = tested on: LATS2
LCK = tested on: LCK
LIMK1 = tested on: LIMK1
LIMK2 = tested on: LIMK2
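Note: KINOMEscan kinase panel screen.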

SMILES | %Inh (JNK1) | %Inh (JNK2) | %Inh (JNK3) | %Inh (KIT-autoinhibited) | %Inh (KIT) | %Inh (LATS1) | %Inh (LATS2) | %Inh (LCK) | %Inh (LIMK1) | %Inh (LIMK2)
FC(F)(F)c1cc(Nc2nccc(-c3c(-c4ccc(Cl)cc4)nn4ncccc34)n2)ccc1Cl [GW829351] | 8% | 58% | 65% | 1% | 38% | 0% | 0% | 0% | 0% | 0%
Nc1nc(-c2ccccn2)c(-c2ccnc3ccccc23)s1 [GW548057] | 0% | 19% | 1% | 3% | 11% | 0% | 23% | 10% | 0% | 9%
O=C(NCCCN1CCCC1=O)c1cnc(NCc2cc(Cl)ccc2Cl)nc1NC1CCNCC1 | 0% | 0% | 0% | 0% | 0% | 0% | 29% | 15% | 0% | 0%
CN1c2ccc(-c3ccc(C(=O)NCCO)cc3)cc2-c2[nH]ncc2S1(=O)=O | 14% | 1% | 0% | 17% | 17% | 0% | 11% | 28% | 17% | 7%
FC(F)(F)c1ccc(-c2nn3ncccc3c2-c2ccnc(Nc3cccc(C(F)(F)F)c3)n2)cc1 [GW828205] | 0% | 0% | 0% | 2% | 43% | 0% | 0% | 25% | 0% | 0%
